The record followed here is PubChem BioAssay AID1345085 (National Center for Advancing Translational Sciences (NCATS), 2018).

Molecules are shown by their SMILES. Results filed as inconclusive are left out. The source made the active and inactive calls. Calls follow the shape of the dose curve; as a rule, active = well fitted cell-killing curve with a large enough effect; inconclusive = small, poorly fitted or top-dose-only effect, or effect the other way; inactive = no such curve, though single readings can be large or run the other way.

The experiment concerns CAOV3. Put plainly: Confirmatory qHTS for gynecologic anti-cancer compounds from libraries of approved drugs and bioactive compounds. Also: nearly all actives have a fitted effect of over 55% in size. Particulars: gynecologic cancer cell panel viability, ATPlite luminescence, 48 h; series mostly up to 57.6 µM. In a few lines: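 ATP-based luminescent viability (ATPlite) after 48 h drug treatment at 37 °C, 5% CO2, across 57.5 uM–0.977 nM in 1:3 steps. Cells seeded at 1,000 per well 16 h beforehand; IC50 values computed, HEK 293T as selectivity control.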
On the technique in general: Quantitative high-throughput screening tests each substance at several concentrations.
Potency is read from the fitted curve at half-maximal effect.

For the compound `C1CCC(C(CC2CCCCN2)C2CCCCC2)CC1` (centres undefined), the Potency was 24.3 µM (active).
For the compound `Nc1ccccc1NC(=O)c1ccc(CNc2nccc(-c3cccnc3)n2)cc1`, the Potency is 2.73 µM (active).
Next, `CC[C@@]1(O)C(=O)OCc2c1cc1n(c2=O)Cc2cc3cc(O)ccc3nc2-1`: 0.109 µM (active); `CC(C)C[C@H](NC(=O)[C@H](Cc1ccccc1)NC(=O)c1cnccn1)B(O)O`: 0.0769 µM (active).
